# TMEM16A inh: inhibitors of mouse TMEM16A calcium-activated chloride channel. Q8BHY3. HEK293 TMEM16A/YFP iodide influx fluorescence, ionomycin. normalized B-score (activity score, 25-100; higher = stronger inhibition) at 10 µM. actives 1.2% (n = 310,000). AID 588511;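 active means ratio plate-corrected score three or more library SD toward inhibition, starting fluorescence score within five deviations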;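 further: score derived from kinetic fluorescence span divided by baseline fluorescence per well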
# Target sequence (Q8BHY3 whole entry, looked up): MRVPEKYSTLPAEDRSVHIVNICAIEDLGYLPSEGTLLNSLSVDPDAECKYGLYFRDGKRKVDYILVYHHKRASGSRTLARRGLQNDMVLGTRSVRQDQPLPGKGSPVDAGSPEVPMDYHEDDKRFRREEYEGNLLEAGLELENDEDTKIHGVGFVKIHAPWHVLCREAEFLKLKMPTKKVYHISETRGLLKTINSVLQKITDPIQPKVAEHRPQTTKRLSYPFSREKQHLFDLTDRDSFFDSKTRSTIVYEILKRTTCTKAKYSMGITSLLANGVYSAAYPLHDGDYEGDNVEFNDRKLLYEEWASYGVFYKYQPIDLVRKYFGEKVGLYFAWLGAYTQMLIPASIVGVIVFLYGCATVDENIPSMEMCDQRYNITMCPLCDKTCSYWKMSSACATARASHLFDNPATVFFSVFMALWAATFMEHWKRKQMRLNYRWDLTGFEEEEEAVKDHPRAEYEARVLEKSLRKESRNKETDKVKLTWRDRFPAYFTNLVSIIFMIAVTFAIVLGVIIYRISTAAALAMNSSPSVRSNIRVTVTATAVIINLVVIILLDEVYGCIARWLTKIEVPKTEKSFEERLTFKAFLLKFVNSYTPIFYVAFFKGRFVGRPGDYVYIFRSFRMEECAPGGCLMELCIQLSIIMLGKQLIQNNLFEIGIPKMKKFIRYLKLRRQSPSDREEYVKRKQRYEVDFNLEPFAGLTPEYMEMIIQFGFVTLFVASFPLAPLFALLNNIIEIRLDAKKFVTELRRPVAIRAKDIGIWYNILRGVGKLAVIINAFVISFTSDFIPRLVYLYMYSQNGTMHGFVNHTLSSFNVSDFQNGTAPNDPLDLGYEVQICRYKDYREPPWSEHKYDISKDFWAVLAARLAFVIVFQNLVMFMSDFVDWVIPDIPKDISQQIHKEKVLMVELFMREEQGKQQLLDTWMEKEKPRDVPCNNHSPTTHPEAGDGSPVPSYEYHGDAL
# CHT inh: inhibitors of human choline transporter CHT | B-score at 10 µM | actives 0.86% (n = 310,000) | AID 488975 | Q9GZV3 | CHT-expressing cells, membrane potential dye, choline response; hits give low values;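 active means B-score over 3 SD under the library average, and starting fluorescence ratio not unusually high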;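 further: choline stimulus applied at its EC90 after an EC20 pre-addition; B-score computed on integrated fluorescence ratio after choline addition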
# CHT allo act: allosteric activators of human choline transporter CHT; B-score at 10 µM; CHT-expressing cells, membrane potential dye, choline EC20; hits give high values; LV-AA mutant CHT in HEK293 cells; actives 0.49% (n = 310,000);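 active means initial fluorescence not abnormally high and integrated response B-score, plate-corrected, over 3 SD above library mean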
# ANO1 activ: activators or potentiators of mouse TMEM16A chloride channel | HEK293 TMEM16A/YFP-H148Q/I152L, iodide quench fluorescence; hits give low values | Q8BHY3 | B-score at 10 µM | actives 0.3% (n = 340,000);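 active means fluorescence-ratio B-score plate-corrected deviation score at least 3 library SD below zero, with starting fluorescence score within 5 deviations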;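 further: channel opened by trigger with iodide after compound preincubation; score built on the fluorescence ratio of max minus min over baseline; more negative score means more quench and so TMEM16A activation or potentiation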
# CHT act confirm: human CHT activation, confirmatory screen; AID 504833; CHT-expressing cells, membrane potential dye fluorescence (FDSS); % of choline EC20–EC90 response window; HEK293 expressing CHT LV-AA mutant; choline added at its EC20; activation, % at 10 µM; shares compounds with CHT allo act; actives 91% (n = 2,500);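 active means primary screen active, with duplicate mean activation above negative control mean plus 3 SD, cut at about 11% in these data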
# HEK293 MP dye: CHT activator counter-screen hit in parental HEK293 cells. membrane potential dye fluorescence (FDSS); measured after EC20 choline addition. ratio readout change at 10 µM, hits read low. actives 62% (n = 2,500). shares compounds with CHT allo act;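 active means duplicate-averaged ratio beyond 3 SD from buffer wells, up or down, though filed actives are nearly all decreases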
# Numbers without * were called inactive; i = inactive; . = not tested or not shown. This is a sample that favours compounds with a hit; in the whole collection about 2.3% have one here.
SMILES,TMEM16A inh,CHT inh,CHT allo act,ANO1 activ,CHT act confirm,HEK293 MP dye
Cc1nc2ccc(NS(=O)(=O)c3ccccc3Cl)cc2s1,.,.,.,i,.,.
COc1cc(C(C)=O)ccc1OCC(=O)NCCCn1nc(C)cc1C,.,.,.,i,.,.
CN1CCC(NC(=O)c2cc(-c3cccc(Br)c3)nc3ccccc23)CC1,i,i,i,i,.,.
CSc1cccc(NC(=S)N2CCC(c3ccccc3)C2)c1 (stereo not given),i,i,i,i,.,.
N#C/C(=C\c1ccc[nH]1)Sc1nc2ccccc2s1,i,i,i,i,.,.
CCCCc1nnc(NC(=O)CCN2C(=O)C3CC=CCC3C2=O)s1 (stereo not given),.,.,.,i,.,.
CCC(C(=O)NC1CCCCCC1)n1nc(C)c2c(C)n(-c3ccccc3)nc2c1=O (stereo not given),i,i,i,i,.,.
CCOC(=O)c1c(C)n(-c2ccc(C)cc2)c2ccc(O)c(CN(C)C)c12,i,i,8.8*,i,15*,i
O=P(c1ccccc1)(c1ccccc1)C(c1ccccn1)P(=O)(c1ccccc1)c1ccccc1,i,i,8.5*,i,34*,i
CN(CCNC(=O)c1cn(C)c2ccc(S(=O)(=O)N(C)C)cc2c1=O)CCc1ccccc1,i,i,i,i,23*,-26*
CC(C)(C)C(=O)NCCCc1nc2ccccc2n1CCCOc1ccc(Cl)cc1,i,i,12*,i,10,i
CCCC(CCC)C(=O)Nc1ccc2c(c1)N(C(=O)CCN1CCN(C)CC1)c1ccccc1CC2,i,i,6.8*,i,19*,i
Cc1ccccc1Oc1nc2c(C)cccn2c(=O)c1/C=C(\C#N)C(=O)NC1CCS(=O)(=O)C1 (stereo not given),i,i,i,i,.,.
O=C(CCCCn1c(=O)c2ccccc2n(Cc2ccccc2)c1=O)NC1CCN(Cc2ccccc2)CC1,i,i,i,i,35*,-29*
Cc1cccc(COCC(Cc2ccccc2)N2CCN(C(=O)c3ccc(C(F)(F)F)cc3)CCC2=O)c1 (stereo not given),i,i,i,i,35*,i
Cc1noc(C)c1C(=O)OCC(=O)Nc1cc(Cl)ccc1Oc1ccccc1,i,i,6.7*,i,28*,i
COc1ccc2nc(N3CCOCC3)cc(C)c2c1,i,i,8.4*,i,58*,-57*
O=C(NCC(c1ccco1)N1CCc2ccccc21)c1cccc([N+](=O)[O-])c1 (stereo not given),i,i,i,i,23*,i
CCCN1C(=O)c2ccc(C(=O)Nc3cc(C)on3)cc2C1=O,i,i,i,i,21*,-27*
CC(C)CC(c1nnnn1C(C)(C)C)N1CCN(C2CCCC2)CC1 (stereo not given),i,i,6.6*,i,15*,i
O=C(CSc1nc(C(F)(F)F)cc(=O)[nH]1)NCc1ccc2c(c1)OCO2,i,i,i,i,.,.
COCCN(CC(=O)Nc1cccc(C)c1C)C(=O)Cc1sc(C)nc1-c1ccc(F)cc1,.,.,.,i,.,.
Cc1nc2sc3c(c2c(=N)n1N)CC(C)(C)OC3,i,i,8.4*,i,63*,-47*
CN(C)c1ccnc(Nc2ccc(O)cc2)c1C#N,i,i,7*,i,52*,-46*
CCOc1ccc(NCc2cccn2-c2nnc(N3CCC(C(=O)NCCCN4CC(C)CC(C)C4)CC3)s2)cc1 (stereo not given),i,i,i,i,.,.
SMILES,TMEM16A inh,CHT inh,CHT allo act,ANO1 activ,CHT act confirm,HEK293 MP dye
CC(C)CN(C(=O)CSc1nnc(-c2cccs2)n1N)c1c(N)n(Cc2ccccc2)c(=O)[nH]c1=O,i,i,6.7*,i,26*,i
CC(=C\c1ccccc1)/C=C1/SC(=S)N(CCC(=O)O)C1=O,i,i,i,i,.,.
CCN(CC)C1=CC(=[N+]2CCCC2)CC(C)(C)C1,i,i,i,i,46*,i
O=C(c1ccccc1F)N(Cc1ccc2c(c1)OCO2)Cc1cc2cc3c(cc2n2nnnc12)OCO3,i,i,i,i,15*,i
COc1ccc(CN2CCC(N(CCc3ccccc3)Cc3ccccc3)CC2)c(OC)c1,i,i,i,i,22*,i
CC(=O)c1ccc(N2CCN(C(=O)c3ccccc3SCC(=O)NCc3ccco3)CC2)c(F)c1,.,.,.,i,.,.
CCOC(=O)c1cn2nc(N3CCCC3)ccc2n1,i,i,i,i,35*,-38*
COc1cccc(CCC2C(=O)CCCC2=O)c1,.,.,.,i,.,.
Cc1cc(C)c(OCC(=O)Nc2nnc(C3CC3)s2)c(C)c1,.,.,.,i,.,.
Cc1nc2ccccc2c2oc(C(=O)N3CCC(N4CCCCC4)CC3)cc12,i,i,7*,i,49*,-41*
C=C(C)c1cc2c(ccc3ccc(=O)oc32)o1,.,.,.,i,.,.
CCC(C)Nc1nc(CN2CCOCC2)nc2sc3c(c12)CCC3 (stereo not given),i,i,8.4*,i,14*,i
O=C(Nc1ccccc1)OC1CCC2CC1CCC2OC(=O)Nc1ccccc1 (stereo not given),i,i,i,i,32*,i
Cc1ccc(C(=O)NCCNS(=O)(=O)c2ccccc2)cn1,i,i,i,i,.,.
Cc1ccnc(NC(=O)C(C)N2C(=O)c3ccccc3S2(=O)=O)c1 (stereo not given),i,i,10*,i,6,i
Cn1c(CC(=O)NNC(=O)c2ccccc2[N+](=O)[O-])nc2ccccc21,.,.,.,i,.,.
CCOC(=O)c1cn2nc(N3CCCCC3)ccc2n1,i,i,i,i,.,.
Cc1nc(N2CCN(C)CC2)c2sc(=S)n(C)c2n1,i,i,i,i,33*,-50*
CCOC(=O)C1CCCN(S(=O)(=O)c2ccc3c(c2)N(C(C)=O)CCO3)C1 (stereo not given),i,i,i,i,.,.
O=C(O)c1cccc(-c2noc(-c3cccc(Cl)c3)n2)c1,.,.,.,i,.,.
CC(=O)N=c1c(C#N)cc2c(=O)n3cccc(C)c3nc2n1Cc1ccco1,i,i,i,i,47*,-36*
CC1CCN(C(=O)CCCl)c2ccccc21 (stereo not given),.,.,.,i,.,.

# Screening data from PubChem.
